KB-V1 cytotox – kills drug-selected multidrug resistant KB-V1 cells; AID 1347076; Potency, µM (series often up to 46.1 µM), hits mostly cytotoxic; actives 3.4% (n = 400,000); KB-V1 MDR cells viability, CellTiter-Glo, 72 h; also: % is scaled to controls: 0 for no effect and ±100 for the full control effect; nearly all actives have a fitted effect of over 60% in size
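KB-V1, DMEM (no phenol red) + 10% FBS; cpd pin-transferred, titration series; 72 h, 37 degrees C; CellTiter-Glo, luminescence. Data normalized, curve-fit.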
HT1080NT lethal – kills 2HG-producing HT-1080-NT fibrosarcoma cells; HT-1080-NT fibrosarcoma viability, CellTiter-Glo ATP luminescence, 48 h; Potency, µM (series often up to 46.1 µM), for inactives: at the top dose activity, negative = less viability, hits mostly cytotoxic; actives 1.6% (n = 360,000);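 also: NT is the 2HG producing partner of a matched IDH1 knockdown line; 0% = DMSO-treated cells and -100% = media-only wells without cells; nearly all actives have a fitted effect of over 55% in size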
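HT-1080-NT; 750 cells/well; 5% FBS RPMI; 48 h compound, 37 degrees C; CellTiter-Glo luminescence; curve fitting and curve-class assignment.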
HepG2 tox – kills HepG2 cells in TGF-b inhibitor counter-screen; Potency, µM (highest dose often 46.1 µM), for the others: at the highest dose activity change, negative = cytotoxicity, actives largely listed as cytotoxic; HepG2 CAGA-GFP viability, ATP luminescence, 18 h; actives 0.76% (n = 410,000); AID 588856
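HepG2 CAGA-GFP cells (1000/well, DMEM with 1% FBS) received compound, then TGF-beta at 500 pg/mL final, and were incubated 18 hours at 37 degrees C. Viability was read by CellTiter-Glo luminescence. Media-only wells were set as complete cell-killing and DMSO as no toxicity.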
HT1080 IDH1KD tx – HT-1080 IDH1 knockdown cell toxicity (counter line). HT-1080 IDH1 knockdown viability, ATP luminescence, 48 h. Potency, µM (titrated, usually from 46.1 µM), for inactives: top-dose activity, negative = toxicity, hits mostly cytotoxic. actives 2% (n = 360,000);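 also: 0% = DMSO wells and -100% = cell-free medium wells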
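After a 2 h attachment period, IDH1KD HT-1080 cells took pin-transferred compound for 48 h at 37 °C; ATP-based luminescence after 10 min room-temperature reagent incubation reported viability.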
KB-3-1 cytotox – KB-3-1 parental cell cytotoxicity | KB-3-1 viability, CellTiter-Glo ATP luminescence, 72 h | actives 1.4% (n = 400,000) | Potency, µM (top dose mostly 46.1 µM), actives largely listed as cytotoxic; also: % is scaled to controls: 0 for no effect and ±100 for the full control effect; nearly all actives have a fitted effect of over 60% in size
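Viability of parental KB-3-1 cells, measured by CellTiter-Glo luminescence, followed a 72 h incubation at 37 °C with pinned compounds in phenol-red-free DMEM containing 10% FBS.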
TGFb inhibitor – TGF-b pathway inhibition; HepG2 CAGA-GFP TGF-b/SMAD3 reporter, GFP fluorescence, 18 h; TGF-beta stimulated, 500 pg/mL final; actives 1.2% (n = 410,000); Potency, µM (doses to about 46.1 µM), without a hit: at the top dose activity, negative = inhibition, most hits filed as inhibitors; also: % is scaled to controls: 0 for no effect and ±100 for the full control effect; nearly all actives have a fitted effect of over 65% in size
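GFP signal (ex488/em500-530) from TGF-beta-stimulated HEPG2 CAGA-GFP cells, 500 pg/mL final, 18 h at 37 degrees C in DMEM plus 1% FBS, normalized to unstimulated and DMSO-stimulated controls.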
Numbers without * were called inactive; i = inactive; ? = inconclusive; / = no result given; [ ] = remark or other dose. Rows were chosen to be rich in hits. Some 6.6% of all compounds tested hit in one or more screens of this group. Calls follow the shape of the dose curve; as a rule, active = well fitted curve in the direction sought with a large enough effect; inconclusive = small, poorly fitted or top-dose-only effect, or another doubt; inactive = no such curve, though single readings can be large; an effect the other way counts as inactive or inconclusive. Potency is read from the fitted curve at half-maximal effect.

SMILES | KB-V1 cytotox | HT1080NT lethal | HepG2 tox | HT1080 IDH1KD tx | KB-3-1 cytotox | TGFb inhibitor
CCc1cccc(C)c1NC(=O)c1ccc2c(c1)CCN2S(=O)(=O)c1ccc(Cl)cc1 | i | / | 2.3% | / | i | -6.9%
O=C(N/N=C/c1ccccc1)c1c(O)c2ccccc2[nH]c1=O | ? | -7.2% | 1.7% | -24.2% | 23.1µM* | 1.7%
COc1ccc(CC(N)c2csc(Nc3ccc(C(=O)c4ccccc4)cc3)n2)cc1 (stereo not given) | i | ? | -111.5% | ? | i | ?
O=C(CCNS(=O)(=O)c1cccc2nsnc12)Nc1ccc(F)cc1 | i | / | 5.4% | / | i | 6.8%
CCOC(=O)C1CCCN(c2cc(C)nc3c(-c4ccccc4OC)c(C)nn23)C1 (stereo not given) | i | / | -12.8% | / | i | ?
N/C(=N/OCC(=O)Nc1cccc2ccccc12)c1nonc1N | 14.6µM* | -13.2% | 3.3% | -4.0% | i | -2.0%
CCN(CC)CCOc1ccc2c(c1)C(=NO)c1cc(OCCN(CC)CC)ccc1-2 | i | 10µM* | -71.8% | 7.08µM* | i | 11.2µM*
COc1cc(C(=O)Nc2nc(OC)c(-c3ccccc3)c(OC)n2)cc(OC)c1OC | i | ? | -5.2% | ? | i | -3.2%
CCCCN(C)C(=O)c1ccc(Nc2nc(C(N)CCc3ccccc3)cs2)nc1 (stereo not given) | i | 18.4µM* | -89.3% | 23.1µM* | ? | ?
CC(C)c1ccc(NC(=O)CN2C(=O)CSc3ccc(S(=O)(=O)N4CCCC4)cc32)cc1 | / | / | -13.9% | / | / | -28.7%
CCOc1cc(N2CCOCC2)c(OCC)cc1NC(=O)COC(=O)c1c(C)noc1C | ? | 3.9% | -56.4% | 1.2% | i | -16.1%
OCCCNc1nc(-c2ccc(Cl)cc2)nnc1-c1ccc(Br)cc1 | i | ? | -26.7% | ? | 23.1µM* | 23.0%
COC(=O)c1ccc2nc(-c3cccc(Br)c3)c(Cc3ccccc3OC)n2c1 | i | 9.9% | / | 11.6µM* | i | /
C=C1CCN(C(Cc2ccccc2)C(=O)NCc2ccc(Cl)c(Cl)c2)S(=O)(=O)c2ccccc21 (stereo not given) | / | / | -27.8% | / | / | ?
CSc1ccccc1NC(=O)C1=CC(c2ccc3c(c2)OCO3)=NS(=O)(=O)N1C | i | / | -9.2% | / | i | -9.8%
Cc1cc2c(n1-c1ccc(Cl)cc1)CC(C)(C)CC2=O | 13µM* | 12.1% | -16.8% | -3.9% | i | -31.8%
O=C(c1ccc2ccccc2c1)C1CCCN(S(=O)(=O)c2cccnc2)C1 (stereo not given) | 16.4µM* | -9.8% | -27.6% | -11.0% | i | -17.0%
CCn1c(CSc2nc(C)cc(C)n2)nnc1SCC(=O)Nc1cccc2ccccc12 | i | 3.7% | -14.1% | 7.7% | i | -17.9%
Cc1ccc2nc(CSc3nnc(-c4ccco4)o3)cc(=O)n2c1 | i | -3.7% | 1.5% | -0.3% | i | -4.1%
CCn1cc(C(=O)NCCN(CC(C)C)CC(C)C)c(=O)c2cc(S(=O)(=O)N(C)C3CCCCC3)ccc21 | i | / | 6.4% | / | i | -0.4%
O=C(N/N=C/c1cc([N+](=O)[O-])ccc1O)c1cc(-c2ccccc2)nc2ccccc12 | i | ? | -0.6% | 4.11µM* | ? | -16.6%
CCOC(=O)Cc1ccc(NC(=O)N2CC(C)Oc3ccc(Cl)cc32)cc1 (stereo not given) | / | / | -18.7% | / | / | 0.0%
CCOc1ccc(C2CC(=O)c3c([nH]c(C(=O)OCCOc4ccccc4)c3C)C2)cc1 (stereo not given) | i | / | -24.9% | / | i | -15.7%
Cc1cc(C)nc(Sc2nc(C)nc3c2oc2ccccc23)n1 | ? | ? | 7.0% | ? | 20.6µM* | ?

Screening results deposited in PubChem BioAssay by National Center for Advancing Translational Sciences (NCATS).
